Assay outcomes deposited in PubChem by National Center for Advancing Translational Sciences (NCATS).
15-hLO inh: blocks human 15-lipoxygenase activity; P16050; purified 15hLO-1, xylenol orange hydroperoxide absorbance; Potency, µM (series often up to 57.1 µM), usual class: inhibitors; 74,000 compounds, 1.4% hits; note: nearly all actives have a fitted effect of over 55% in size
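Purified human 15hLO-1 (40 nM) in 25 mM Hepes pH 7.5, 0.01% Triton X-100, preincubated 15 min RT with compound, then 50 uM arachidonic acid for 6 min. Hydroperoxide read by ferrous/xylenol orange, 30 min; 573/405 nm absorbance ratio gave progress.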
HSD17B inhib: HSD17B dehydrogenase inhibition; recombinant HSD17B10, NADH fluorescence kinetic; 75,000 compounds, 7.6% hits; Potency, µM (doses to about 57.1 µM), usual class: inhibitors; AID 893;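 note: the protocol describes HADH2 (HSD17B10) and not the HSD17B4 of the title; nearly all actives have a fitted effect of over 70% in size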
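His-tagged E. coli-expressed HADH2 at 20 nM in 100 mM Tris-HCl pH 9.0 with 0.01 % Tween-20, preincubated 15 min with compound at room temperature. Reaction with 1 mM NAD+ and 90 uM beta-hydroxybutyryl coenzyme A; NADH fluorescence (360/450 nm) read kinetically over 4 min, last minus first point.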
Bst PK mod: alters activity of Bacillus stearothermophilus pyruvate kinase | Potency, µM | 51,000 compounds, 1.2% hits | purified pyruvate kinase, luminescence ATP production; ribose 5-phosphate activator present at AC10; in the data active = potency below about 11 µM; inconclusive = mostly about 12 µM to 25 µM;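 the screen sought inhibitors and activators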
ERK AVP inh: blocks ERK signaling stimulated by vasopressin | HEK293-V1b, vasopressin-stimulated pERK AlphaScreen | Potency, µM (doses to about 57.5 µM), actives largely listed as inhibitors | 72,000 compounds, 0.99% hits; note: nearly all actives have a fitted effect of over 55% in size
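V1b-HEK293 cells; cpd 30 min 37C; 25 nM vasopressin 5 min; lyse 10 min; AlphaScreen beads 5 hr RT. Normalized to DMSO basal and 25 nM vasopressin; AC50 by Hill fit.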
HADH2 inh: blocks human hydroxyacyl-CoA dehydrogenase type II. Potency, µM (series often up to 57.1 µM), most hits filed as inhibitors. 73,000 compounds, 3.4% hits. Q99714. AID 886. recombinant HADH2, NADH fluorescence, beta-hydroxybutyryl-CoA; note: nearly all actives have a fitted effect of over 60% in size
Target sequence (Q99714 whole entry, looked up, one chain of several): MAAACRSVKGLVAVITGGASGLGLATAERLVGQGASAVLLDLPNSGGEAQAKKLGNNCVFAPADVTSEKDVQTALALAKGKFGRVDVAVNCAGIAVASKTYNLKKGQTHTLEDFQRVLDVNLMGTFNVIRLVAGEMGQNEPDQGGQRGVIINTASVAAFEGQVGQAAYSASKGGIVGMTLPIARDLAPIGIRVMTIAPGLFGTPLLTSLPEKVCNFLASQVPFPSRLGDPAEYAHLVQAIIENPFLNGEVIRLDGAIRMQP
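Activity measured as NADH fluorescence gain (360/450 nm), taken as the change between first and last reads of a 4-min kinetic run. Conditions: pH 9.0 Tris buffer, 20 nM E. coli-expressed His-tagged enzyme, 1 mM NAD+, 90 uM beta-hydroxybutyryl-CoA; 15-min compound preincubation.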
FLuc inh: blocks Photinus pyralis firefly luciferase activity | P08659 | AID 411 | purified firefly luciferase, luminescence, 8 min | 72,000 compounds, 2.2% hits | Potency, µM (highest dose often 57.1 µM), usual class: inhibitors; note: nearly all actives have a fitted effect of over 40% in size
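Compounds were tested as concentration series (qHTS) against purified P. pyralis luciferase with luciferin and 10 uM ATP in 50 mM imidazole pH 7.2, 50 mM KCl, 7 mM MgCl2, 0.01% Tween 20, 0.05% BSA. Luminescence was read after 8 min at ambient temperature.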
Numbers stand for hits; i = inactive; ? = inconclusive; nt = not tested or not shown; ! = a repeat was not active; [ ] = dose if it differs, or a comment. Shown are actives, neighbours in structure and some others; about 11% of the full set was active somewhere. Unless noted, calls come from the whole dose curve; as a rule, active = well fitted curve in the direction sought with a large enough effect; inconclusive = small, poorly fitted or top-dose-only effect, or another doubt; inactive = no such curve, though single readings can be large; an effect the other way counts as inactive or inconclusive.

SMILES	15-hLO inh	HSD17B inhib	Bst PK mod	ERK AVP inh	HADH2 inh	FLuc inh
COc1ccccc1Nc1nc(-c2cccs2)cs1	?	?	nt	?	3.2µM	13µM
CC(C)CC(=O)Nc1ccc(-c2cn3ccsc3n2)cc1	i	i	2.7	i	i	3.2µM
Cc1ccc(CNC(=O)c2cc3c(=O)n4ccccc4nc3n(CC3CCCO3)c2=N)cc1 (stereo not given)	nt	nt	i	nt	nt	i
CCCCCn1c(=NC(=O)c2ccco2)c(C(=O)OCC)cc2c(=O)n3ccccc3nc21	i	16µM	i	i	i	i
O=S1(=O)OC(c2ccc(O)cc2)(c2ccc(O)cc2)c2ccccc21	i[11.4 µM]	i[11.4 µM]	nt	i[11.5 µM]	i[11.4 µM]	i[11.4 µM]
Cc1ccc2cc3cc(C(=O)NCCCN4CCCCCC4)oc3nc2c1	i	15.8µM	?	i	?	i
CCOC(=O)c1cc2c(=O)n3ccccc3nc2n(CC2CCCO2)c1=NC(C)=O (stereo not given)	i	25µM	i	i	?	i
Cc1nc(NCc2ccc3c(c2)OCO3)c2oc3ccccc3c2n1	i	i	i	?	i	i
CC1=NCC[N@@+]1(CCc1ccccc1)Cc1ccccc1	i[11.4 µM]	i[11.4 µM]	nt	i[11.5 µM]	i[11.4 µM]	i[11.4 µM]
CCNc1ncc2nc(C)c(=O)n(CCc3ccccc3)c2n1	i	3.2µM	nt	i	i	i[11.4 µM]
COc1ccc(-c2csc(NCc3ccco3)n2)cc1C	i	i	nt	?	20µM	7.9µM
CCOc1ccc2nc(NCCNC(=O)C(C)C)c(C)cc2c1	i	25.1µM	nt	i	i	i
CN[C@@H](CC(C)C)C(=O)N[C@@H]1C(=O)N[C@H](CC(N)=O)C(=O)N[C@H]2C(=O)N[C@H]3C(=O)N[C@H](C(=O)N[C@H](C(=O)O)c4cc(O)cc(O)c4-c4cc3ccc4O)[C@H](O)c3ccc(c(Cl)c3)Oc3cc2cc(c3O[C@@H]2O[C@@H](CO)[C@@H](O)[C@@H](O)[C@H]2O[C@H]2C[C@](C)(N)[C@H](O)[C@H](C)O2)Oc2ccc(cc2Cl)[C@@H]1O	?	i	nt	i	i	i
Cc1ccc(-c2nnc(SCC(=O)O)n2N)cc1	i	i	i	i	i	i
Cc1ccc(-c2cc(-c3nnc(SCC(=O)N(C)CCC#N)n3N)c3ccccc3n2)cc1	i	25µM	i	?	i	13µM
CCOc1ccc(N2C(=O)c3ccccc3C2O)cc1 (stereo not given)	i	i	nt	i	i	?
Cc1occc1C(=O)NCc1ccc2c(c1)OCO2	i[11.4 µM]	i	nt	i	i[11.4 µM]	i
CO[C@@H]1COC(=O)[C@H](CCSC)NC(=O)C/C=C\[C@@H](C)COC(=O)[C@@H]2CCCN2C(=O)C/C=C\[C@H]1C	i[11.4 µM]	i[11.4 µM]	nt	i[11.5 µM]	i[11.4 µM]	i[11.4 µM]
O=C1c2c(O)ccc([N+](=O)[O-])c2C(=O)c2c([N+](=O)[O-])ccc(O)c21	i	i	nt	i	i	nt
COC(=O)Cn1ncc2c(C)n(Cc3ccccc3)c(C)c2c1=O	i	i	nt	i	i	20µM
O=C(O)c1cc(-c2ccco2)nc2ccc(Br)cc12	?	16µM	nt	i	13µM	i
Cn1c(=O)c2nc(-c3ccccc3)oc2c2ccccc21	i	25µM	0.43	i	i	i
O=C(Nc1ccon1)c1cc(-c2ccccc2)nc2ccccc12	i	?	i	?	i	i
CCCCc1cc(=O)oc2c(CN(C)C)c(O)c(Cl)cc12	nt	nt	i	nt	nt	i
OCC1OC([S-])[C@H](O)C(O)C1O.[Au+] (stereo not given in full)	?	3.2µM	nt	?	nt	nt
FC(F)(F)c1cccc(OCCOCCn2cncn2)c1	?	i	i	i	i	i
O=C(COc1ccc2c(c1)C(=O)CC1(CCCCC1)O2)NCc1ccccn1	i	31.6µM	i	i	?	i
O=C(O)[C@@H]1[C@@H](C(=O)Nc2ncccn2)[C@@H]2C=C[C@@H]1O2	i[11.4 µM]	i[11.4 µM]	nt	i[11.5 µM]	i[11.4 µM]	i[11.4 µM]
CCOC(=O)N1CCN(C(=O)c2ccc(-n3c(=S)[nH]c4ccccc4c3=O)cc2)CC1	i	i	i	i	i	i
CCCOc1ccc(-c2nnc(-c3ccncc3)o2)cc1	i	10µM	1.6	i	i	i
